Structures can show the parent of a compound that is named as a salt.
What was measured:
Details in all cases: incubation time: 27 h, anaerobic, 37 °C;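 for the amine columns active = adjusted P below 0.05 in both replicates with a change the same way and a mean fold change under 0.8 or over 1.25; inactive = the rest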
[1] = tested on: Clostridium sporogenes DSM 1664; test: growth (OD595) fold change vs plate DMSO controls (fold change (ratio)); higher = more growth
Method in brief: (§1)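 Growth is calculated as fold change against the median of the DMSO control wells on each plate. Readings at 595 nm from anaerobic mGAM cultures (96-well, 27 h, 37 °C) were blank-subtracted, background-corrected with 20 µM compound solutions in water, and converted to OD by a calibration factor of 5. Fold changes above 1.5 were recorded as NA, and results are means of 2 biological replicates.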

Escherichia coli IAI1 [2] = test: as above
Method in brief: as §1

[3] = tested on: Klebsiella aerogenes DSM 30053; test: as above
Method in brief: as §1

[4] = tested on: Ruminococcus gnavus DSM 108212; test: as above
Method in brief: as §1

[5] = tested on: Klebsiella aerogenes DSM 30053; test: fold change of Histamine concentration vs plate DMSO controls (fold change (ratio)); higher = more amine produced, active = hit call of the paper (significant change in both replicates, either direction)
Method in brief: (§2)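 In 80 µL wells, cultures of four gut bacterial strains in mGAM started at OD 0.1 before a 1:1 dilution and grew anaerobically at 37 °C for 27 h. Compounds were added to 20 µM final, except sweeteners at 50 µM final. After extraction of whole cultures with cold acetonitrile/methanol plus 0.1% formic acid and centrifugation, amines were measured by LC–triple-quadrupole MS in dynamic MRM mode against external calibration curves, with within-batch drift correction. Values give fold change over DMSO controls on the same plate, averaged across 2 biological replicates.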

[6] = tested on: Clostridium sporogenes DSM 1664; test: fold change of Tryptamine concentration vs plate DMSO controls (fold change (ratio)); higher = more amine produced, active = hit call of the paper (significant change in both replicates, either direction)
Method in brief: as §2

[7] = tested on: Ruminococcus gnavus DSM 108212; test: as above
Method in brief: as §2

Escherichia coli IAI1 [8] = test: fold change of Putrescine concentration vs plate DMSO controls (fold change (ratio)); higher = more amine produced, active = hit call of the paper (significant change in both replicates, either direction)
Method in brief: as §2

[9] = tested on: Klebsiella aerogenes DSM 30053; test: as above
Method in brief: as §2

Escherichia coli IAI1 [10] = test: fold change of Cadaverine concentration vs plate DMSO controls (fold change (ratio)); higher = more amine produced, active = hit call of the paper (significant change in both replicates, either direction)
Method in brief: as §2

[11] = tested on: Klebsiella aerogenes DSM 30053; test: as above
Method in brief: as §2

[12] = tested on: Ruminococcus gnavus DSM 108212; test: fold change of 2-Phenylethylamine concentration vs plate DMSO controls (fold change (ratio)); higher = more amine produced, active = hit call of the paper (significant change in both replicates, either direction)
Method in brief: as §2

| SMILES | growth [1] | growth (Escherichia coli IAI1 [2]) | growth [3] | growth [4] | fold change of Histamine concentration [5] | fold change of Tryptamine concentration [6] | fold change of Tryptamine concentration [7] | fold change of Putrescine concentration (Escherichia coli IAI1 [8]) | fold change of Putrescine concentration [9] | fold change of Cadaverine concentration (Escherichia coli IAI1 [10]) | fold change of Cadaverine concentration [11] | fold change of 2-Phenylethylamine concentration [12] |
| --- | --- | --- | --- | --- | --- | --- | --- | --- | --- | --- | --- | --- |
| CC(C)(C)C(=O)OCOC(=O)[C@@H]1N2C(=O)[C@@H](/N=C/N3CCCCCC3)[C@H]2SC1(C)C [Pivmecillinam hydrochloride] (20 µM) | 0.954 | 1.01 | 0.909 | 1.2 | 0.597 (active) | 1.01 (inactive) | 1.03 (inactive) | 1.02 (inactive) | 0.954 (inactive) | 1.46 (active) | 1.01 (inactive) | 1.03 (inactive) |
| CNCC(O)c1ccc(O)c(O)c1 (stereo not given) [Racepinephrine hydrochloride] (20 µM) | 1.15 | 1.07 | 1.27 | 1.24 | 0.938 (inactive) | 1.05 (inactive) | 1.05 (inactive) | 1.01 (inactive) | 1.02 (inactive) | 0.94 (inactive) | 1.03 (inactive) | 1.05 (inactive) |
| CNCC[C@@H](Oc1cccc2ccccc12)c1cccs1 [(R)-Duloxetine hydrochloride] (20 µM) | 1.03 | 1.07 | 0.994 | 0.9 | 1.01 (inactive) | 0.986 (inactive) | 0.979 (inactive) | 1.04 (inactive) | 0.994 (inactive) | 0.952 (inactive) | 0.986 (inactive) | 1.02 (inactive) |
| Nc1cccc2c1C(=O)N(C1CCC(=O)NC1=O)C2=O (stereo not given) [Pomalidomide] (20 µM) | 1.09 | 1.02 | 1.02 | 1.04 | 1.13 (inactive) | 1.12 (inactive) | 1.03 (inactive) | 0.938 (inactive) | 1.04 (inactive) | 0.954 (inactive) | 1.03 (inactive) | 1.07 (inactive) |
| O=C1c2ccccc2C(=O)C1c1ccccc1 [Phenindione] (20 µM) | 1.17 | 0.963 | 0.969 | 1.07 | 1.08 (inactive) | 1 (inactive) | 1.01 (inactive) | 0.958 (inactive) | 1 (inactive) | 0.984 (inactive) | 0.976 (inactive) | 0.977 (inactive) |
| COc1ccccc1N1CCN(CCCNc2cc(=O)n(C)c(=O)n2C)CC1 [Urapidil hydrochloride] (20 µM) | 0.984 | 0.934 | 1 | 0.999 | 0.993 (inactive) | 1.04 (inactive) | 0.977 (inactive) | 0.978 (inactive) | 1.01 (inactive) | 1.03 (inactive) | 1 (inactive) | 0.971 (inactive) |
| Cn1c(=O)c2[nH]cnc2n(C)c1=O [Aminophylline] (20 µM) | 0.81 | 0.991 | 0.955 | 0.972 | 0.965 (inactive) | 1.06 (inactive) | 0.972 (inactive) | 1.17 (inactive) | 1.02 (inactive) | 1.01 (inactive) | 1 (inactive) | 0.939 (inactive) |
| CC(C)[C@H](N)C(=O)OCC(CO)OCn1cnc2c(=O)nc(N)[nH]c21 (stereo not given in full) [Valganciclovir hydrochloride] (20 µM) | 1.1 | 0.991 | 1.03 | 0.987 | 0.998 (inactive) | 0.983 (inactive) | 0.964 (inactive) | 1.01 (inactive) | 1.01 (inactive) | 1.01 (inactive) | 1.01 (inactive) | 0.926 (inactive) |
| Nc1cc(C(Cl)=C(Cl)Cl)c(S(N)(=O)=O)cc1S(N)(=O)=O [Clorsulon] (20 µM) | 1.04 | 0.963 | 0.957 | 0.922 | 1.15 (inactive) | 0.998 (inactive) | 1.02 (inactive) | 1.02 (inactive) | 1.03 (inactive) | 0.981 (inactive) | 0.978 (inactive) | 1.01 (inactive) |
| COc1cc2c(cc1OC)CC(=O)N(CCCN(C)C[C@H]1Cc3cc(OC)c(OC)cc31)CC2 [Ivabradine hydrochloride] (20 µM) | 1.05 | 0.995 | 0.986 | 0.903 | 1.02 (inactive) | 1.01 (inactive) | 1.1 (inactive) | 0.924 (inactive) | 0.937 (inactive) | 0.895 (inactive) | 1.01 (inactive) | 1.1 (inactive) |
| CC(C)(CO)[C@@H](O)C(=O)NCCCO [(D)-Panthenol] (20 µM) | 0.885 | 0.982 | 1.05 | 1.15 | 1.02 (inactive) | 0.993 (inactive) | 0.956 (inactive) | 0.964 (inactive) | 1.01 (inactive) | 1 (inactive) | 0.996 (inactive) | 0.999 (inactive) |
| CCOc1ccc(NC(C)=O)cc1 [Phenacetin] (20 µM) | 1.11 | 1.02 | 1.01 | 1.3 | 1.03 (inactive) | 0.966 (inactive) | 0.999 (inactive) | 1.07 (inactive) | 1.02 (inactive) | 0.997 (inactive) | 1.01 (inactive) | 0.992 (inactive) |
| CO[C@H]1/C=C/O[C@@]2(C)Oc3c(C)c(O)c4c(O)c(c(/C=N/N5CCN(C6CCCC6)CC5)c(O)c4c3C2=O)NC(=O)/C(C)=C\C=C\[C@H](C)[C@H](O)[C@@H](C)[C@@H](O)[C@@H](C)[C@H](OC(C)=O)[C@@H]1C [Rifapentine] (20 µM) | 0.0116 | 0.42 | 0.784 | 0.198 | 0.572 (active) | 0.0208 (active) | 0.145 (active) | 0.829 (inactive) | 0.583 (active) | 1.92 (active) | 1.06 (inactive) | 0.128 (active) |
| CC(C)c1cc2c(cc1S(=O)(=O)O)[C@@]1(C)CCC[C@@](C)(C(=O)O)[C@@H]1CC2 [Ecabet sodium] (20 µM) | 1.16 | 1 | 1.01 | 0.982 | 0.974 (inactive) | 0.972 (inactive) | 1.01 (inactive) | 0.955 (inactive) | 1 (inactive) | 1.01 (inactive) | 0.991 (inactive) | 0.995 (inactive) |
| O=C1OC(CN2CCOCC2)CN1/N=C/c1ccc([N+](=O)[O-])o1 (stereo not given) [Furaltadone hydrochloride] (20 µM) | 0.861 | 1.04 | 0.945 | 0.987 | 0.938 (inactive) | 0.89 (inactive) | 0.852 (inactive) | 0.777 (inactive) | 0.939 (inactive) | 1.7 (active) | 1.01 (inactive) | 0.929 (inactive) |
| CCCC(=O)Nc1ccc(OCC(O)CNC(C)C)c(C(C)=O)c1 (stereo not given) [Acebutolol hydrochloride] (20 µM) | 0.937 | 0.989 | 0.971 | 0.781 | 1.06 (inactive) | 1.03 (inactive) | 1.03 (inactive) | 0.996 (inactive) | 1.01 (inactive) | 0.958 (inactive) | 0.99 (inactive) | 0.985 (inactive) |
| CC(c1cc2ccccc2s1)N(O)C(N)=O (stereo not given) [Zileuton] (20 µM) | 1.11 | 0.91 | 0.978 | 1.01 | 1.06 (inactive) | 0.987 (inactive) | 1.03 (inactive) | 0.86 (inactive) | 1.01 (inactive) | 1 (inactive) | 0.98 (inactive) | 1.07 (inactive) |
| CCOc1ccc2nc3cc(N)ccc3c(N)c2c1 [Ethacridine lactate] (20 µM) | 0.937 | 0.981 | 0.974 | 0.954 | 0.985 (inactive) | 1.07 (inactive) | 0.856 (inactive) | 1.14 (inactive) | 1.01 (inactive) | 1.12 (inactive) | 0.993 (inactive) | 0.837 (inactive) |
| Cc1ccc2c(c1)c1c3n2CCNC3CCC1 (stereo not given) [Pirlindole mesylate] (20 µM) | 0.975 | 1.06 | 0.98 | 1 | 0.963 (inactive) | 0.987 (inactive) | 1.05 (inactive) | 1.06 (inactive) | 1 (inactive) | 1.01 (inactive) | 1 (inactive) | 1.08 (inactive) |
| CC(C(=O)O)c1ccc2c(c1)Cc1cccnc1O2 (stereo not given) [Pranoprofen] (20 µM) | 1.01 | 1.06 | 1.03 | 0.92 | 0.978 (inactive) | 0.985 (inactive) | 0.95 (inactive) | 0.95 (inactive) | 1.01 (inactive) | 0.993 (inactive) | 1.01 (inactive) | 0.94 (inactive) |
| CC(=O)Nc1ccc(CC(=O)O)cc1 [Actarit] (20 µM) | 0.864 | 0.972 | 1.03 | 1.11 | 1.02 (inactive) | 1.03 (inactive) | 0.992 (inactive) | 1.35 (inactive) | 1 (inactive) | 0.96 (inactive) | 1.01 (inactive) | 0.944 (inactive) |
| Oc1ccc(OCc2ccccc2)cc1 [Monobenzone] (20 µM) | 1.21 | 0.897 | 1.11 | 1.03 | 0.974 (inactive) | 1.02 (inactive) | 0.872 (inactive) | 0.884 (inactive) | 1.01 (inactive) | 0.978 (inactive) | 0.996 (inactive) | 0.828 (inactive) |
| CCN1CC(CCN2CCOCC2)C(c2ccccc2)(c2ccccc2)C1=O (stereo not given) [Doxapram hydrochloride] (20 µM) | 1.01 | 0.969 | 0.996 | 0.884 | 0.932 (inactive) | 1.09 (inactive) | 1.07 (inactive) | 0.977 (inactive) | 0.978 (inactive) | 1.01 (inactive) | 1.02 (inactive) | 1.08 (inactive) |
| Cn1cc(C(=O)[C@@H]2CCc3[nH]cnc3C2)c2ccccc21 [Ramosetron hydrochloride] (20 µM) | 0.928 | 0.966 | 1 | 0.964 | 0.964 (inactive) | 1.02 (inactive) | 1 (inactive) | 0.969 (inactive) | 1.01 (inactive) | 1.11 (inactive) | 0.997 (inactive) | 1.04 (inactive) |
| CN(C)CCC[C@@]1(c2ccc(F)cc2)OCc2cc(C#N)ccc21 [Escitalopram oxalate] (20 µM) | 0.99 | 0.986 | 1.11 | 0.828 | 1.02 (inactive) | 0.971 (inactive) | 1.01 (inactive) | 1.01 (inactive) | 1.02 (inactive) | 0.993 (inactive) | 1.02 (inactive) | 0.965 (inactive) |
